Rows were chosen to be rich in hits. Some 7.8% of all compounds tested hit in one or more screens of this group.
HCV inhibitor: blocks hepatitis C virus. Potency, µM (series often up to 41.8 µM), inactives show at the top dose activity change, negative = inhibition, actives largely listed as inhibitors. Huh7.5.1 HCVcc-Cre infection, luciferase reporter, 44 h. 3.4% of 340,000 active; active means well fitted inhibition curve with a large enough effect; inconclusive means small, poorly fitted or top-dose-only effect, or another doubt; inactive means no such curve, though single readings can be large or run the other way; further: potency means the concentration at half of the fitted maximal effect
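Antiviral activity was scored by luciferase reporter output from cells infected with HCVcc-Cre (~0.5 moi) in presence of compound, 44 h infection period, cells seeded 1,000/well 4 h prior.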
HCMV antiviral: blocks human cytomegalovirus replication. AID 1259415. 4.5% of 410,000 active. HFF cells, HCMV-luciferase reporter, 72 h; stronger effect = lower value. activity change, negative = inhibition, % at 57.5 µM; in the data active means activity change below about -60%; inconclusive means no clear call, values can overlap the other calls; inactive means above about -39%
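Luciferase read-out from HCMV-luciferase-infected HFFs (MOI 1 PFU/cell) 72 h post infection at 37C; compounds added after 16 h cell attachment; activity normalized between buffer-only basal and Salinomycin (10uM) inhibitor controls.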
VACV Venus inh: vaccinia inhibition (Venus reporter). Vaccinia virus Venus reporter expression, fluorescence. Potency, µM (titrated, usually from 36.5 µM), inactives show top-dose activity change, negative = inhibition, most hits filed as inhibitors. 0.46% of 330,000 active; calls by dose curve; tested in A549 cells; further: potency means the concentration at half of the fitted maximal effect; nearly all actives have a fitted effect of over 30% in size
MARV entry inh: blocks Marburg virus binding to or entry into cells. Marburg virus pseudotyped entry inhibition, cell reporter. Potency, µM (highest dose often 37.8 µM), inactives show at the top dose activity change, negative = inhibition, usual class: inhibitors. 1.8% of 300,000 active. AID 540276; calls by dose curve; tested in HEK293 cells; further: potency means the concentration at half of the fitted maximal effect
LASV entry inh: Lassa virus entry inhibition; Lassa virus pseudotype entry inhibition, cell reporter; Potency, µM (series often up to 37.9 µM), for inactives: at the highest dose activity change, negative = inhibition, usual class: inhibitors; 1.2% of 300,000 active; AID 540256; calls by dose curve; tested in HEK293 cells; further: potency means the concentration at half of the fitted maximal effect; nearly all actives have a fitted effect of over 50% in size
VACV mCherry inh: vaccinia inhibition (mCherry reporter); AID 720579; 0.63% of 310,000 active; Vaccinia virus mCherry reporter infection, fluorescence; Potency, µM (titrated, usually from 36.5 µM), without a hit: at the highest dose activity change, negative = inhibition, actives largely listed as inhibitors; calls by dose curve; tested in A549 cells; further: potency means the concentration at half of the fitted maximal effect; nearly all actives have a fitted effect of over 35% in size
* = called active by the depositor; i = inactive; ? = inconclusive; . = no result given; ! = repeats disagree; [ ] = dose if it differs, or a comment. On the % scale 0 is the no-effect control and ±100 the full control effect.

SMILES | HCV inhibitor | HCMV antiviral | VACV Venus inh | MARV entry inh | LASV entry inh | VACV mCherry inh
CCc1c(C)nc2nc(-c3ccccc3)nn2c1NCc1ccc(C)cc1 | . | -39 | ? | ? | -26%[46.1 µM] | ?
CCC(C)CCN1C(Nc2ccccc2)=NC[C@@H]1Cc1ccccc1 (stereo not given in full) | -7% | -100* | -7% | . | . | -9%
CCC(=O)N1CCN(c2nc(-c3ccccc3)c3c(c2C#N)CCCC3)CC1 | 10µM* | -36 | -10% | -20% | ? | -8%
Cc1cccc(C(=O)N2CCC(=O)N(C(COCc3ccccc3)Cc3ccccc3)CC2)c1 (stereo not given) | -20% | -20 | -19% | 1% | 5.8µM* | -23%
Nc1cccc(-c2nc3cc(S(=O)(=O)c4ccc5oc(-c6cccc(N)c6)nc5c4)ccc3o2)c1 | 5% | -83* | . | ? | ? | .
S=c1[nH]nc(COc2ccccc2)n1Cc1ccccc1 | 9% | -38 | -12% | ? | 1% | -14%
O=C(Cn1c(=O)nc(-c2ccccc2)c2ccccc21)NCc1ccc(Cl)cc1 | . | -94* | -21% | . | ? | -9%
COc1ccc(S(=O)(=O)N2CCN(C(=O)c3cc(-c4ccc(Br)cc4)n[nH]3)CC2)cc1OC | ? | -72*! | ? | ? | 10µM* | -20%
COc1ccc(C(=O)NN(C)c2nc(C(F)(F)F)nc3ccccc23)cc1 | -3% | -99* | ? | ? | ? | i
Cc1cc(C)c2nc(C)cc(Nc3ccc(C(=O)NCCO)cc3)c2c1 | -13% | -91* | -15% | 11µM* | -28%[46.1 µM] | -7%
CCC1CCCCN1CCCNC(=O)c1ccc2c(c1)N(Cc1cccc(Cl)c1)C(=O)c1ccccc1S2(=O)=O (stereo not given) | . | -98* | -24% | . | ? | -23%
COc1cc(C(=O)Nc2cccc(S(=O)(=O)N3CCCC3)c2)cc(OC)c1C | ? | -31 | . | . | . | .
CC[C@H]1OC(c2ccccc2)[C@H](C)[C@H]2O[C@@H]2[C@@H]1C(=O)OC (stereo not given in full) | . | . | . | -5%[14.2 µM] | . | .
O=S(=O)(NC1CCSc2ccccc21)c1ccccc1 (stereo not given) | 16% | -28 | -12% | ? | 1%[46.1 µM] | -29%
CCC(=O)N1c2ccccc2CC1C(=O)NCCCN1CCN(c2cccc(Cl)c2)CC1 (stereo not given) | . | -8 | -3% | . | -3%[46.1 µM] | -9%
CCn1c(=O)c2c3c(sc2n(C)c1=O)CCC3 | -11% | ? | . | 1% | 2% | .
COc1ccc(Nc2cc3[nH]c(-c4ccc(C(=O)N(C)C)cc4)cc3cn2)c(OC)c1 | . | 38 | . | . | . | .
O=C(Nc1ccc2nc3ccccc3nc2c1)c1ccccc1 | ? | 91 | ? | ? | 11µM* | 10µM*
COc1cccc(CNC(=O)c2c(C)oc3ncnc(N4CCOCC4)c23)c1 | . | -13 | -8% | . | ? | -9%
CN1CCc2c(sc(NC(=O)c3ccc(C(=O)c4ccccc4)cc3)c2C(N)=O)C1 | ? | -3 | . | . | . | .
COCCNC(=O)c1ccc2c(=O)n(CCOC)c(SCC(=O)c3c[nH]c4ccccc34)nc2c1 | . | 33 | -12% | . | -13%[46.1 µM] | -7%
O=C(Nc1ccc2c(c1)OCCO2)c1cc2sccc2n1Cc1ccccc1 | 11µM* | ? | -20% | ? | ? | i
Cc1ccc(C)c(NC(=O)C(Sc2nc3ccc(C)cc3[nH]2)c2ccccc2)c1 (stereo not given) | ? | -74* | ? | 8.9µM* | ? | -25%
CCN(CC)CCNC(=O)c1ccc2c(=O)n3nc(Nc4ccccc4)sc3nc2c1 | . | -91* | -15% | . | 15%[46.1 µM] | -11%
Cc1nc(NC(=O)CSc2ccc(-c3nc4ccccc4[nH]3)cn2)sc1C | -5% | -30 | -7% | ? | 21% | 3%
SMILES | HCV inhibitor | HCMV antiviral | VACV Venus inh | MARV entry inh | LASV entry inh | VACV mCherry inh
CC(C)CC(C(=O)NCCc1ccccc1)N1Cc2ccccc2C1=O (stereo not given) | . | -28 | -10% | . | 16%[46.1 µM] | 0%
O=C(O)c1cc(-n2c(/C=C\c3ccc(F)cc3)nc3ccccc3c2=O)ccc1Cl | . | ? | -28% | . | 10%[46.1 µM] | -27%
CC(C)NC(C)Cc1ccc(I)cc1 (stereo not given) | ? | -33 | -8% | 16µM* | 9% | i
O=C(NCc1nc2ccccc2n1Cc1ccccc1Cl)c1ccccc1 | . | -32 | -6%[7.34 µM] | ? | -2%[46.1 µM] | -4%[7.34 µM]
COc1ccc(CN2[C@@H](CC(=O)O)c3ccc(/C=C/C(=O)O)cc3S2(=O)=O)cc1 | . | . | -16% | . | . | i
COc1ccc(S(=O)(=O)Nc2ccc3c(c2)OCO3)cc1OC | 4% | 36 | . | -17% | 5% | .
COC(=O)c1ccccc1NC(=O)/C=C/c1cc(OC)c(OC)c(OC)c1 | 5µM* | 43 | 1% | ? | ? | .
Nc1c(Cl)cc(C2=NCCn3nc4cc([N+](=O)[O-])ccc4c32)cc1Cl | ? | 57 | -18% | . | . | -14%
CC(=O)NC(c1cccc([N+](=O)[O-])c1)c1ccc2cccnc2c1O (stereo not given) | 1.8µM* | -102* | ? | ? | ? | ?
Cc1ccc(Nc2nc(NCc3ccco3)nc3nccnc23)cc1Cl | . | . | -10% | . | . | -11%
CCOc1ccc2c(c1)c(=O)c(C(=O)c1ccccc1)cn2Cc1ccccc1F | . | -8 | -3%[7.34 µM] | -3%[46.1 µM] | 3%[46.1 µM] | -7%[7.34 µM]
CCc1nc(N2CCCCC2C)c2oc3ccccc3c2n1 (stereo not given) | ? | -26 | . | 18µM* | ? | .
O=C1N/C(=N/N=C/c2ccc(O)cc2)SC1Cc1ccccc1 (stereo not given) | 23% | 0 | -7% | 0% | 1.5µM* | ?
CC1=Nc2cc(C(=O)O)ccc2Sc2ccc(C)cc21 | -7% | -11 | -12% | -3%[46.1 µM] | 13%[46.1 µM] | -14%
COC(=O)c1ccc2c(c1)C(C)(C)C(/C=C/c1ccccc1O)=[N+]2C | 7.9µM* | -104* | . | ? | ? | .
Cc1noc(C)c1S(=O)(=O)Nc1ccc(C(=O)Nc2ccc(C(C)C)cc2)cc1 | . | 3 | -10% | 2%[46.1 µM] | ? | -10%
NC(=O)CC(NC(=O)Cc1ccc(Br)cc1)c1ccc(N2CCN(c3ccccc3)CC2)c([N+](=O)[O-])c1 (stereo not given) | ? | -62* | ? | . | . | ?
CCn1c2ccccc2c2cc(CNCc3ccc(OC)cc3OC)ccc21 | 13µM* | -30 | . | . | . | .
COC(=O)c1cc2sccc2n1CC(=O)Nc1cc(Cl)ccc1OC | . | ? | ? | -13%[46.1 µM] | . | ?
COC(=O)[C@]1(Sc2ccc(OC)cc2)CC(=O)N[C@@H]1c1ccc(OC(C)C)c(OC)c1 | . | -9 | . | . | . | .
O=C(Nc1ccccc1Oc1ccccc1)c1cc([N+](=O)[O-])ccc1Cl | ? | -77* | -15% | ? | -25% | -4%
O=c1c2ccccc2nc2n1C(CBr)CS2 (stereo not given) | 11% | -32 | . | ? | 11% | .
CCOc1ccc(NCc2cccn2-c2nnc(N3CCC(C(=O)NCCCN4CCCCC4C)CC3)s2)cc1 (stereo not given) | ? | -66* | . | . | . | .

Screening results from PubChem.
